Experiment [1] can be described thus: TOX21_p53_BLA_p5_viability: Viability Assessment in the Tox21 HCT-116 p53 Agonism Beta-lactamase Assay, Phase 5 (AID 2283600; active = hit-call score of the fitted dose curve at least 0.9, where 1 is the maximum). An outline of the steps: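 Compounds, pinned from DMSO at 217-fold dilution, were left on the cells for 16 h. The viability endpoint was ATP content measured by CellTiter-Glo luminescence, where falling signal reflects cytotoxicity.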

Experiment [2] is described as follows: CCTE_Shafer_MEA_acute_spike_number: CCTE's Neural Acute Assay for Total Number of Spikes, Shafer Lab (AID 2284008). An outline of the steps:
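Rat cortical cultures, DIV 13/15, 37 C. 40 min baseline rec, cpd 0.03-40 uM, 40 min post-dose rec. Band-pass 300-5000 Hz, spike threshold 8x rms; % change in spike count per well, DMSO neg ctrl, loss-of-signal fit.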

Experiment [3] can be described thus: CCTE_Shafer_MEA_acute_firing_rate_mean: CCTE's Neural Acute Assay for Mean Firing Rate, Shafer Lab (AID 2284009).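 Also: analyzed for loss of signal so actives lower firing rate relative to DMSO.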 In short, it runs like this: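 Percent change in well-mean firing rate was derived from extracellular spikes detected at 8x rms noise (300-5000 Hz band-pass) before and after a 40-min compound exposure. Cultures were primary rat cortical neurons, tested at 0.03-40 uM.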

Experiment [4] is described as follows: CCTE_Harrill_HTTr_Viability_MCF7: CCTE's 6-hour Cell Viability Assessment for the High-Throughput Transcriptomics (HTTr) Platform, in MCF-7 cells cultured in DMEM + 10% fetal bovine serum, Harrill Lab (AID 2284010). In short, it runs like this:
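Cells were dosed with chemicals in an eight-point dilution series, imaged 6 hours later for propidium iodide uptake, and the endpoint was analyzed by bidirectional fitting against DMSO as negative control.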

Experiment [5] in a line: CCTE_Harrill_HTTr_Apoptosis_MCF7: CCTE's 6-hour Apoptosis Assessment for the High-Throughput Transcriptomics (HTTr) Platform, in MCF-7 cells cultured in DMEM + 10% fetal bovine serum, Harrill Lab (AID 2284011). In short, it runs like this:
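Read-out: CellEvent Caspase 3/7 Green signal by high content imaging, gain-of-signal indicating apoptosis. MCF-7 cells, DMEM + 10% FBS, eight-point dilution series, 6 h exposure. Curves fitted bidirectionally relative to DMSO negative control.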

Experiment [6] is described as follows: CCTE_Harrill_HTTr_CellCount_MCF7: CCTE's Cell Proliferation Assessment for the High-Throughput Transcriptomics (HTTr) Platform, Harrill Lab (AID 2284012; active = hit-call score of the fitted dose curve at least 0.9, where 1 is the maximum;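 also: cells exposed to compound for six hours; intended direction is loss of nuclei count meaning fewer cells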). An outline of the steps: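 Chemicals in eight-point dilution series are added to MCF-7 cells for six hours, nuclei are stained with Hoechst and imaged, and per-well nuclei counts are fitted in both directions relative to DMSO controls.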

Experiment [7] can be described thus: CCTE_Shafer_MEA_acute_burst_number: CCTE's Neural Acute Assay for Single-Electrode Bursts, Shafer Lab (AID 2284013). In short, it runs like this: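 Spontaneous network activity of primary rat cortical neurons was recorded extracellularly on microelectrode arrays at 37 C, with 40-min periods before and during exposure to 0.03-40 uM compound on DIV 13 or 15.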

Experiment [8] in a line: CCTE_Shafer_MEA_acute_burst_duration_mean: CCTE's Neural Acute Assay for Mean Burst Duration, Shafer Lab (AID 2284014).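 Also: hits are decreases in mean burst duration relative to DMSO controls.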 An outline of the steps: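 Read-out is the per-well percent change in mean burst duration (first to last spike within a single-electrode burst) between 40-min recordings before and after compound. Cultures were primary rat cortical neurons on MEAs, dosed at 0.03-40 uM on DIV 13 or 15.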

Experiment [9] in a line: CCTE_Shafer_MEA_acute_per_burst_spike_number_mean: CCTE's Neural Acute Assay for Average Number of Spikes Per Burst, Shafer Lab (AID 2284015).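 Also: hits are decreases in mean spikes per burst versus baseline.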 An outline of the steps:
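Read-out: percent change in mean spikes per burst, each well's post-exposure 40-min recording versus its own 40-min baseline. Rat cortical cultures, DIV 13 or 15, compounds 0.03-40 uM; DMSO is negative control, loss-of-signal fitting.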

Experiment [10] is described as follows: CCTE_Shafer_MEA_acute_interburst_interval_mean: CCTE's Neural Acute Assay for Mean Interburst Interval, Shafer Lab (AID 2284016).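 Also: percent change of mean interburst interval versus each well's own pre-dose baseline; curves fitted for decrease in interburst interval relative to DMSO.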 An outline of the steps:
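Rat cortical cultures, DIV 13/15; 20 min equilibration, 40 min baseline, compound 0.03-40 uM, 40 min re-recording, 37 C. Spikes detected at 8x rms noise (300-5000 Hz band-pass). Endpoint: % change in interburst interval, fitted in loss direction vs DMSO.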

Experiment [11] is described as follows: CCTE_Shafer_MEA_acute_burst_percentage_mean: CCTE's Neural Acute Assay for Percentage of Spikes in a Burst, Shafer Lab (AID 2284017). In short, it runs like this: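 Rat cortical cultures, DIV 13/15, 37 C. Spikes detected at 8x rms noise (300-5000 Hz band-pass). Burst spikes/total spikes averaged across electrodes per well; % change post- vs pre-treatment (40 min each), loss-of-signal fit vs DMSO.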

A short description of experiment [12]: CCTE_Shafer_MEA_acute_burst_percentage_std: CCTE's Neural Acute Assay for Standard Deviation of Burst Percentage, Shafer Lab (AID 2284018).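 Also: fitted in the negative direction so actives lower burst percentage SD.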 An outline of the steps: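 Value is percent change from baseline in the across-electrode SD of spikes-in-bursts percentage, wells with >/= 10 active electrodes. Acute 40-min exposure to 0.03-40 uM on DIV 13 or 15 rat cortical cultures, recorded at 37 C after 40-min baseline.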

The nature of experiment [13]: CCTE_Shafer_MEA_acute_per_network_burst_spike_number_mean: CCTE's Neural Acute Assay for Average Number of Spikes in a Network Burst, Shafer Lab (AID 2284019). In short, it runs like this: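 Read-out is mean spike count per network burst, taken as percent change between a 40-min pre-exposure and a 40-min post-exposure recording per well. Rat primary cortical neurons on MEAs at 37 C, DIV 13 or 15; compounds at 0.03-40 uM.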

Experiment [14] is described as follows: CCTE_Shafer_MEA_acute_per_network_burst_spike_number_std: CCTE's Neural Acute Assay for Standard Deviation of Number of Spikes in a Network Burst, Shafer Lab (AID 2284020).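 Also: fitted for decrease in spike-number SD versus DMSO so actives lower it.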 In short, it runs like this:
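Spontaneous network activity of primary rat cortical neurons is recorded extracellularly before and after a 40-min compound exposure (0.03-40 uM) at 37 C. The endpoint is the well's percent change in burst spike-number SD.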

Experiment [15] can be described thus: CCTE_Shafer_MEA_acute_per_network_burst_electrodes_number_mean: CCTE's Neural Acute Assay for Mean Number of Electrodes in a Network Burst, Shafer Lab (AID 2284021).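 Also: curves fitted for decreases only so hits reduce electrodes per burst.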 An outline of the steps: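 Readout: % change in mean electrodes active per network burst, post- vs pre-treatment, each well. Spikes detected at 8x rms noise after 300-5000 Hz band-pass; rat cortical cultures, DIV 13/15, compounds 0.03-40 uM, DMSO baseline.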

A short description of experiment [16]: CCTE_Shafer_MEA_acute_cross_correlation_area: CCTE's Neural Acute Assay for Area of Cross Correlation, Shafer Lab (AID 2284024).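 Also: rat primary cortical neuron networks on 48-well MEA at DIV 13 or 15 with 40 min exposure; area under pooled inter-electrode spike cross-correlation near zero lag as percent change from own baseline; curves fitted for loss of cross-correlation area so actives lower synchrony.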 An outline of the steps: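 Rat cortical cultures, DIV 13/15, MEA; spikes detected at 8x rms noise (300-5000 Hz band-pass). Compound 0.03-40 uM, ≥3 wells each. Readout: % change in pooled inter-electrode cross-correlation area vs own baseline; DMSO negative control.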

The nature of experiment [17]: CCTE_Shafer_MEA_acute_synchrony_index: CCTE's Neural Acute Assay for Synchrony, Shafer Lab (AID 2284027).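 Also: fitted for loss of signal so actives lower synchrony relative to DMSO.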 An outline of the steps: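 Readout is percent change in the unitless network synchrony index (0 low, 1 high) between a 40-min baseline and a 40-min recording in compound. Cultures were primary rat cortical neurons on MEAs, treated at 0.03-40 uM on DIV 13 or 15.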

Experiment [18] is described as follows: CCTE_Shafer_MEA_dev_firing_rate_mean: CCTE's Neural Network Formation Assay for Mean Firing Rate, Shafer Lab (AID 2284031).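 Also: curve fitted for loss of firing so AC50 reflects decreased mean firing rate.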 In short, it runs like this:
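Rat primary cortical neurons were seeded on multielectrode arrays and treated from plating through day 12, with redosing at each feed. Spontaneous spiking was recorded four times; mean firing rate AUC was fitted downward against DMSO.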

Experiment [19] in a line: CCTE_Shafer_MEA_dev_per_burst_spike_percent: CCTE's Neural Network Formation Assay for Percent of Spikes in a Burst, Shafer Lab (AID 2284032).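 Also: fitted as a decrease in burst spike percentage below DMSO baseline.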 In short, it runs like this:
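Rat primary cortical neurons on 16-electrode MEA wells, dosed from plating day 0 for 12 days with renewal on DIV 5 and 9; spikes-in-bursts percentage averaged over bursting electrodes, collapsed as AUC across days 5, 7, 9, 12; loss direction versus DMSO.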

The nature of experiment [20]: CCTE_Shafer_MEA_dev_active_electrodes_number: CCTE's Neural Network Formation Assay for Number of Active Electrodes, Shafer Lab (AID 2284040; active = hit-call score of the fitted dose curve at least 0.9, where 1 is the maximum;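 also: potency for loss of active electrodes versus DMSO so lower counts are hits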). In short, it runs like this: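 Primary rat cortical neurons on 16-electrode MEA wells, exposed from day 0 through day 12 with compound renewed at DIV 5 and 9 feeds. Active electrodes (mean firing ≥5 spikes/min) counted at DIV 5, 7, 9, 12; trapezoidal AUC across days, loss-of-signal versus DMSO.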

Experiment [21] is described as follows: CCTE_Shafer_MEA_dev_burst_rate: CCTE's Neural Network Formation Assay for Burst Rate, Shafer Lab (AID 2284042).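 Also: potency for loss of burst rate below DMSO control.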 An outline of the steps:
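Cells plated, treated day 0; recorded DIV 5, 7, 9, 12; fed and re-treated DIV 5, 9. Endpoint: bursts per recording time, active-electrode well mean, trapezoidal AUC, fitted in decreasing direction against DMSO baseline.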

Experiment [22] in a line: CCTE_Shafer_MEA_dev_bursting_electrodes_number: CCTE's Neural Network Formation Assay for Number of Bursting Electrodes, Shafer Lab (AID 2284043; active = hit-call score of the fitted dose curve at least 0.9, where 1 is the maximum;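 also: potency is for loss of bursting electrodes relative to DMSO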). In short, it runs like this: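 Read-out is the per-well number of electrodes bursting at least once every 2 minutes, recorded on days 5, 7, 9 and 12 and collapsed by trapezoidal area under the curve. Cultures were primary rat cortical neurons on MEA plates, treated continuously from plating.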

Molecules are shown by their SMILES. Results filed as inconclusive are left out. A structure can be active in one record and inactive in another. Active and inactive are the calls of the source. The calls were made as follows, unless noted: active = hit-call score of the fitted dose curve at least 0.9, where 1 is the maximum; inactive = score below 0.9.

Take `[Cd+2].[Cl-].[Cl-]`: the compound was called inactive in experiment [1], in experiment [2], in experiment [3], in experiment [4], in experiment [5] and in [6]. Moreover, the outcome in [7], in [8], in experiment [9], in experiment [10], in [11] and in experiment [12] was inactive. In addition, the compound was classed as inactive in experiment [13], in [14], in experiment [15], in experiment [16] and in [17]. Moreover, the AC50 is 331 nM (active) in [18]; 436 nM (active) in experiment [19]; 315 nM (active) in [20]; 461 nM (active) in experiment [21]; 302 nM (active) in experiment [22].

One may read the AC50 as the midpoint of the concentration-response curve, whichever way the signal moves.

For the origin of these results see PubChem BioAssay (EPA / NIEHS).
